Screening results deposited in PubChem by National Center for Advancing Translational Sciences (NCATS).
TRHR agonist: TRH receptor (human) agonism; TRHR cells, calcium flux fluo-8, FDSS agonist mode; activation, % at 2 µM; 360,000 tested, 0.18% active; further: 0% is about no effect
Target sequence (P34981 whole entry, looked up): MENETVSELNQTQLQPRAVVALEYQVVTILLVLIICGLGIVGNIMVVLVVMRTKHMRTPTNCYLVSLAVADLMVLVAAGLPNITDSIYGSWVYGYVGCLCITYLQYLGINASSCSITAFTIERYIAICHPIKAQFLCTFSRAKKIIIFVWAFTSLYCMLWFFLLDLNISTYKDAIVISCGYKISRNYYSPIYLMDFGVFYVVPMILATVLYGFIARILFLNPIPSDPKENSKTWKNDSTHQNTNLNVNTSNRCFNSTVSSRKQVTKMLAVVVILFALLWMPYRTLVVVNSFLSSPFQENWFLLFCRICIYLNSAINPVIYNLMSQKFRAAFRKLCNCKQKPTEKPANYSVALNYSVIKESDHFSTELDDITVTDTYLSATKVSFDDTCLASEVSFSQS
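TRHR-expressing cells loaded with fluo-8 calcium dye; 23 nL library compound pin-transferred, kinetic FDSS fluorescence (Ex 480/Em 530) recorded about 180 s for agonist-induced calcium release, before a 10 nM TRH EC20 addition for potentiator mode.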
GRP78 ERSR act: induces the endoplasmic reticulum stress response in human glioma cells | U87-MG GRP78 promoter luciferase reporter, 16 h | Potency, µM, without a hit: at the top dose activation, most hits filed as activators | 420,000 tested, 0.02% active | AID 602332; active means well fitted activation curve with a large enough effect; further: potency means the concentration at half of the fitted maximal effect; series mostly up to about 76 µM; % of control where 0% means no effect; nearly all actives have a fitted effect of over 35% in size
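Stably transfected U87-MG human glioma cells carrying a GRP78-based luminescent sensor were seeded at 1000 cells/well, pin-dosed with compounds and incubated 16 h. Luciferase reagent was then added, and end-point luminescence was read after 10 min at room temperature.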
D1 antag: human D1 dopamine receptor antagonism; HEK293 TREx D1 cells, calcium flux, dopamine EC80; hits give low values; 360,000 tested, 3.2% active; P21728; activity change, negative = inhibition, % at 10 µM; in the data active means activity change below about -30%; further: on the % scale 0 is the no-effect control and ±100 the full control effect
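HEK293 T-REx cells expressing inducible, force-coupled D1 receptor; no-wash Ca dye, 30–90 min RT. Cmpd → 180 s read at 1 Hz → EC80 DA → 180 s read.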
D1 agonist: human D1 receptor agonism | AID 504660 | activation, % at 2 µM | 360,000 tested, 1% active | HEK293 T-REx D1 cells, calcium flux, agonist mode | P21728; further: 0% is about no effect
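Agonism was scored from calcium flux recorded over 180 s (1 read/s) after pintool compound addition, following a 10-cycle baseline. Cells were inducible force-coupled HEK293 TREx D1, plated overnight at 30 C and loaded with no-wash calcium dye.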
TRHR PAM: TRH receptor (human) allosteric enhancement; P34981; TRHR cells, fluo-8 calcium fluorescence, EC20 TRH enhancement; enhancement, % at 2 µM; 360,000 tested, 0.66% active; in the data active means enhancement above about 30%; further: 0% is about no effect
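Enhancer read-out: after compound pinning and an initial kinetic agonist-mode read, an EC20 of TRH (10 nM final) was injected and fluo-8 calcium signal (Ex 480/Em 530) followed at 1 s/cycle for 100 cycles in TRHR-expressing cells.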
D1 potentiator: potentiators of human D1 dopamine receptor; P21728; HEK293 TREx D1 cells, calcium flux, dopamine EC20 potentiation; potentiation, % at 10 µM; 360,000 tested, 0.036% active; AID 504651; in the data active means potentiation above about 30%; further: 0% is about no effect
* = called active by the depositor; ? = inconclusive; . = no result shown; ! = not confirmed by another sample. Compounds with a hit are over-represented: about 4% of the library has one in this group of screens. Unless noted, no stated cut-off is given here; in the data, active means activation above about 30%; inactive means the rest.

SMILES | TRHR agonist | GRP78 ERSR act | D1 antag | D1 agonist | TRHR PAM | D1 potentiator
COc1ccccc1C(=O)N[C@@H]1c2ccccc2C2(CCN(Cc3ccc4c(c3)OCO4)CC2)[C@H]1O | . | -1% | . | . | . | .
CCCOc1ccc(C(=O)NNC(=S)NC(=O)c2cccs2)cc1 | 13 | ? | -26 | 104* | -2 | 11
CC(=O)c1c(C)[nH]c(C(=O)Nc2ccc(Cl)cc2)c1C | -1 | 6% | -63* | 33* | 36* | -9
COc1cc(-c2ccc(Cl)cn2)cc2c1OCCN(S(=O)(=O)C[C@]13CC[C@H](CC1=O)C3(C)C)C2 | . | -2% | . | . | . | .
Cc1ccc2cn[nH]c2c1NC(N)=S | 0 | -3% | -36* | 0 | 2 | -7
CCN(CC)CCCn1c2c(c(SCC(=O)Nc3nccs3)nc1=O)CCC2 | 0 | -1% | -56* | 2 | -6 | 0
CCc1ccc(NC(=O)C2CCN(S(=O)(=O)c3c(C)noc3C)CC2)cc1 | 0 | -8% | -13 | 0 | -1 | -4
CCCNS(=O)(=O)c1ccc(Oc2ncc(C(F)(F)F)cc2Cl)cc1 | 5 | 8% | -6 | 46* | -1 | -9
O=C1NC(=S)N(C(=O)c2ccc(F)cc2)/C1=C/c1ccccc1 | 20 | 19% | -8 | 80* | 9 | -2
O=C(c1ccco1)N1CCN(CC(O)COc2ccc3oc4ccccc4c3c2)CC1 (configuration not stated) | 1 | 0% | -35* | 23 | -5 | -9
CCc1nc2ccccc2c(C(=O)O)c1C | -1 | -3% | 3 | 2 | -3 | -3
COc1ccc(N(C(C)C(=O)NN=C2CCCC2)S(C)(=O)=O)cc1 (configuration not stated) | 1 | -3% | 6 | 2 | 6 | 6
COC(=O)CCC(=O)c1ccc(OC)c(Cl)c1 | 0 | . | -34* | 3 | 3 | -6
CCCCN(CC)CCNC(=O)c1cc2c(-c3ccc(Cl)cc3)nn(C)c2s1 | 0 | 0% | 6 | 66*! | -6 | -1
O=C(c1ccc(O)cc1)c1ccc(C(=O)c2ccc(O)cc2)cc1 | 0 | -4% | -80* | 22 | 7 | -10
COc1cccc(-c2ccc(O)c(CNCc3cccc(OC)c3OC)c2)n1 | . | -3% | . | . | . | .
CN(C)c1ccc(/C=C/c2c(Br)cnc3ccccc23)cc1 | . | -1% | . | . | . | .
O=S(=O)(c1ccc2ccccc2c1)N1CCC(c2nc(-c3ccncc3)no2)CC1 | 1 | -2% | -35* | 2 | -4 | 0
CC(Oc1ccc(Cl)cc1)C(=O)NNC(=S)NC(=O)c1ccco1 (configuration not stated) | 0 | 2% | -8 | 44* | -2 | -3
COc1cc(CNC(=O)C2CC(O)CN2C(=O)Nc2ccccc2)cc(OC)c1OC (configuration not stated) | . | -4% | . | . | . | .
Cc1cccc(CCNC(=O)C2CCN(S(=O)(=O)c3cccc4cccnc34)CC2)c1 | -1 | 4% | -5 | -1 | 14 | 6
COc1ccc(NC(=S)N2CCCC2c2ccc(OC)c(OC)c2)cc1 (configuration not stated) | 0 | -2% | 2 | 2 | 6 | 2
CCOc1ccc(NC(=O)CC2C(=O)N(c3ccc(OC)cc3)C(=O)N2CCC2=CCCCC2)cc1 (configuration not stated) | 0 | -1% | -22 | 1 | -1 | -2
COc1ccc(NC(=O)CC2C(=O)N(c3ccc(C)cc3)C(=O)N2CCc2ccccc2)cc1 (configuration not stated) | -1 | 0% | -37* | 1 | 4 | -5
O=C(Nc1cccc(Cl)c1)c1c(NC(=O)C(F)(F)F)sc2c1CCCC2 | 5 | -6% | -35* | 16 | -8 | -3
SMILES | TRHR agonist | GRP78 ERSR act | D1 antag | D1 agonist | TRHR PAM | D1 potentiator
Nc1cccc(-c2cn3cccnc3n2)c1 | 0 | 5% | -30* | 4 | -4 | 5
Nc1nonc1C(=O)NCCNCc1cc(Br)ccc1OCc1ccc(F)cc1 | 0 | -6% | -37* | 15 | 1 | -3
Cc1ccc(OC(=O)c2cc(C)nn2C(C)(C)C)cc1 | 0 | -2% | 7 | 1 | 36* | -5
NC(=O)c1ccc(-n2nnnc2SCc2ccccc2)cc1 | 0 | -4% | 5 | 7 | 6 | -5
O=C(c1ccc2c(=O)n3c(nc2c1)CCC3)N1CCCSC1=Nc1ccccc1 | 0 | -1% | 30 | 2 | -3 | -7
CN(Cc1ccccc1)S(=O)(=O)c1ccc(NS(=O)(=O)Cc2ccccc2)cc1 | 0 | 1% | -34* | 4 | 1 | 0
COc1ccc(CCNC(=O)CN(c2cccc([N+](=O)[O-])c2)S(C)(=O)=O)cc1OC | 0 | -1% | -4 | 3 | -2 | 9
COCCOC(=O)c1[nH]c2c(c1C)C(=O)CC(c1ccc(F)cc1)C2 (configuration not stated) | 0 | -7% | -7 | 64* | -3 | -6
COc1cc(NC(=O)c2oc3c(c2C)-c2nn(Cc4cccc(Cl)c4)cc2CC3)cc(OC)c1 | 0 | -2% | -31* | 0 | -1 | -2
O=C([O-])[C@@H]1[O][Sb+]([O][Sb+]2[O][C@H]([C@H](O)CO)[C@H](O)[C@H](C(=O)[O-])[O]2)[O][C@H]([C@H](O)CO)[C@@H]1O | . | 1% | . | . | . | .
CCOC(=O)c1scc(-c2ccccc2)c1S(=O)(=O)Nc1ccc(N(C)C)cc1 | -1 | -1% | -9 | 2 | 53* | -5
Cn1cc(CN2CCC(C(=O)Nc3cccc(-c4cccc(F)c4)c3)CC2)cn1 | 2 | -8% | -15 | 4 | 3 | -16
O=C(COC(=O)c1ccc([N+](=O)[O-])cc1)Nc1ccc(Cl)cn1 | 0 | -2% | -37* | 5 | 5 | 6
CCN(C(=O)COC(=O)c1ccc(OCc2c(C)noc2C)cc1)c1ccccc1 | 0 | 0% | 7 | 2 | 1 | 3
COC(=O)c1ccc(C)c(N(CCO)CCO)c1 | 0 | -3% | -43* | 1 | 2 | -7
Cc1cccc(NC(=O)c2nc[nH]c2C(=O)N[C@@H](CC(C)C)C(=O)OCc2ccccc2)c1 | 1 | 8% | -10 | 6 | -5 | -3
Cc1cccc(C(=O)OCC(=O)Nc2c(C)n(C)n(-c3ccccc3)c2=O)c1 | 0 | -5% | 5 | 2 | -2 | -5
Cc1nc(CC(=O)Nc2nc(C(C)(C)C)cs2)cs1 | -1 | 3% | -38* | 12 | 15 | -7
Cc1ccc2nc(SCC(=O)NCC3CCCO3)c(C#N)cc2c1 (configuration not stated) | -1 | -2% | -32* | 1 | -23 | -10
CC1CCC(NC(=O)c2cc(S(=O)(=O)N(C)C)ccc2N2CCCC2)CC1 (configuration not stated) | 0 | 0% | 31 | -4 | -9 | 0
CC[N+](CC)(CC)c1ccc(/C=C/c2ccc3ccccc3n2)cc1 | . | -8% | . | . | . | .
